Measured values: PubChem BioAssay AID1508602 (The Scripps Research Institute Molecular Screening Center, 2020)
Among all 650,000 compounds or so, about 6,800 (1%) were called active. The full list was thinned out, with actives kept by preference. Values without a mark were called inactive. Rule as the data show it: active = activation above about 4.9%; inactive = the rest.

Target: G-protein coupled receptor 151 (Homo sapiens) (UniProt Q8TDV0)
Assay: activators of human GPR151, primary screen, cell-based, PathHunter beta-arrestin, luminescence (AID 1508602);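 also: 0% = median of compound wells and 100% = cells with positive control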
Details: PathHunter beta-arrestin GPR151 cells, at 11.2 µM, stronger effect = higher value

Chain of G-protein coupled receptor 151 (Homo sapiens) (Q8TDV0 whole entry, looked up): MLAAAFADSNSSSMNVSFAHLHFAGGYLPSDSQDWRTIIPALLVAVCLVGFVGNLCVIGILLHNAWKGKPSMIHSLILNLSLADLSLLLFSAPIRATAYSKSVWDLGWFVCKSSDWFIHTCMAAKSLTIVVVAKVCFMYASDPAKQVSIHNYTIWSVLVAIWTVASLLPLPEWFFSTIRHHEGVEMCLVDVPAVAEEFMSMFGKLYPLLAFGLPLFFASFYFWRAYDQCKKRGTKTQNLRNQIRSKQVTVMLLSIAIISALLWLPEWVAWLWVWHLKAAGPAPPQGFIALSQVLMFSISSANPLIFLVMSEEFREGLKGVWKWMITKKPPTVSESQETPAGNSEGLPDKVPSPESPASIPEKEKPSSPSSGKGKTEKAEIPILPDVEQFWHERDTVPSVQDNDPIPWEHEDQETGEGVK

SMILES	activation
CCN(CC)c1nc(Nc2cc(OC)c(OC)c(OC)c2)nc(Nc2nc3ccccc3n2C)n1	-0.32%
CCCCOc1ccc(S(=O)(=O)NC2CCCCC2)cc1	-1.26%
Cc1cc(C(=O)N2CCOCC2)c2ccccc2n1	-0.327%
COCCn1c(=NC(=O)c2c(C)cnn2C)sc2cc(Cl)ccc21	-0.961%
Cc1ccc(S(=O)(=O)N(C)C)cc1NC(=S)NCCc1ccc(O)c(O)c1	-0.323%
COCCN1C(=O)CC(CC(=O)N(C)C(C)C)(c2ccccc2F)C1=O (configuration not stated)	-1.69%
Cc1cccc(OCCN2CCNCC2)c1C	0.825%
COc1cc(OC)c(OC)cc1/C=N/N=C1\NC(=O)C(CC(=O)O)S1 (configuration not stated)	0.825%
Cc1ccc(CN(C)Cc2nc3sc4c(c3c(=O)[nH]2)CCC4)o1	0.643%
CCc1cccc(OCC(=O)Nc2ccc3c(c2)OCCO3)c1	-1.18%
CC(=O)Nc1nc(C)c(-c2csc(Nc3ccc(C)cc3)n2)s1	0.136%
COc1ccc(-c2cc(N)n(S(=O)(=O)c3ccccc3)n2)c(OC)c1	6.94% (active)
COC(=O)/C=C1/C(=O)Nc2ccccc21	-0.452%
O=C(CNC(=S)N(Cc1cccs1)C1CCCCC1)NCCC1=CCCCC1	2.8%
O=C(Cn1c(=O)n(Cc2ccccc2)c(=O)c2ccccc21)c1ccccc1	5.03% (active)
Cc1cccc(-n2nc3c(c2NC(=O)C2CCCC2)CS(=O)(=O)C3)c1C	-1.12%
CCOc1ccc2cc(C#N)c(SCC(=O)Nc3ccccc3C(=O)OC)nc2c1	-0.792%
COc1ccc(C2(C)NC(=O)N(CC(=O)Nc3ccc4ccccc4c3)C2=O)cc1 (configuration not stated)	5.16% (active)
CCOC(=O)c1cc2cc(-c3c(C(=O)OCC)oc4cc(O)cc(O)c4c3=O)ccc2o1	0.272%
O=[N+]([O-])c1ccc(Nc2nc(Cl)nc(NCCN3CCOCC3)n2)cc1	3.01%
C(=N\c1nnc2nc[nH]n12)/c1ccco1	-0.745%
CCCN1C(=O)c2ccc(C(=O)Nc3ccc(O)cc3C(=O)O)cc2C1=O	-4.67%
O=C(CN1CCOCC1)Nc1ncc(Cc2cc(Cl)cc(Cl)c2)s1	-0.516%
CC(C)C(=O)NC(C)c1nnc2n1CCN(Cc1ccc3cccnc3c1)CC2 (configuration not stated)	5.04% (active)

SMILES	activation
CC1CCCC(NCc2c(C(=O)O)n(Cc3ccc(F)cc3)c3ccccc23)C1C (configuration not stated)	0.786%
O=C(Cn1c(=S)nc2ccccn21)N1CCc2ccccc2C1	7.33% (active)
O=C1OC(/C=C/c2cccc(Cl)c2Cl)=NC/1=C\c1cccc([N+](=O)[O-])c1	0.433%
CC(C)NC(=O)/C=C/c1ccccc1Cl	5.07% (active)
CCCOC(=O)C1=C(C)NC(=O)NC1c1ccccc1 (configuration not stated)	-1.76%
O=C(CCN(Cc1ccc(Cl)cc1)S(=O)(=O)c1ccc(Br)cc1)NO	0.218%
CC(=O)c1ccc(NC(=O)c2ccc(CN(c3ccc(C)c(C)c3)S(C)(=O)=O)cc2)cc1	5.09% (active)
CN1CCN(C(=O)c2ccc(-c3nc(NCc4ccccc4)c4ncn(Cc5ccc(C(F)(F)F)cc5)c4n3)cc2)CC1	0.228%
O=C(NCCc1ccccc1)c1ccc2c(c1)NC(=O)C(CS(=O)(=O)Cc1cccc(F)c1)N2 (configuration not stated)	-0.907%
CCCC1=C(C(=O)OCC)C(c2ccc(O)c(OC)c2)C(C#N)=C(N)O1 (configuration not stated)	2.22%
C=C(C)Cn1c(N2CCN(CCO)CC2)nc2c1c(=O)[nH]c(=O)n2C	-0.406%
CC(C)(C)c1ccc(C(=S)NCCCn2ccnc2)cc1	1.31%
COc1ccc(NC(=O)CSc2nc3n[nH]c(C)c3c(=N)n2-c2ccccc2Cl)c(OC)c1	0.84%
Cc1c(NC(=O)c2nn3c(C(F)(F)F)cc(-c4ccc(Cl)cc4)nc3c2Cl)c(=O)n(-c2ccccc2)n1C	-1.62%
O=C(Nc1cccc(-c2nnc3n2CCCCC3)c1)c1ccc(=O)n(Cc2ccccc2)n1	-1.56%
COc1ccc(-c2noc(N3CCC(C(=O)NCCCN4CCN(C)CC4)CC3)n2)cc1	7.49% (active)
c1ccc(Nc2cc(NCc3ccc4c(c3)OCO4)ncn2)cc1	-0.773%
CN1C(=O)c2ccc(NC(=O)CCn3c(=O)oc4ccccc43)cc2C1=O	-1.74%
CCNC(=O)n1cc(-c2ccnc3ccccc23)c(-c2ccncc2)n1	-0.919%
COc1ccc(NS(=O)(=O)c2ccc(Cl)cc2)cc1	2.48%
O=C(Nc1ccccc1)NC1(C(=O)Nc2ccc(F)cc2F)CCCCC1	0.408%
Cc1cnc(Nc2ccc(N3CCOCC3)cc2)nc1NCc1cccc(C(F)(F)F)c1	6.5% (active)
O=C(CNC(=O)c1ccc(NC2CC2)c([N+](=O)[O-])c1)Nc1ccc(F)c(F)c1F	0.807%
